Data on 31 compounds can be found in PubChem BioAssay (Tox21).

Records with an inconclusive call do not appear. Where a call stands in place of a potency, no number is given. The source made the active and inactive calls. Calls come from the whole dose curve; as a rule, active = well fitted activation curve with a large enough effect in the signal ratio in the repeat runs (not every such curve was filed as active); inconclusive = weak or mixed curves; inactive = flat fitted curve, though single readings scatter; the % refers to the signal ratio.
Potency is the fitted concentration of half-maximal effect.

This assay can be described thus: qHTS assay to identify small molecule agonists of H2AX (AID 1224845). Conditions: CHO-K1 phospho-H2AX Ser139 HTRF, 3 h; series mostly up to 154 µM. The essentials: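 Wild-type CHO-K1 cells plated overnight, then exposed 3 hr at 37C to compounds at 15 concentrations (0.76% DMSO). Lysed, then HTRF anti-pH2AX(S139)-cryptate/anti-H2AX-d2 detection after 24 hr at room temperature; emissions 665 and 620 nm.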
Regarding `O=C(O)c1cn(-c2ccc(F)cc2)c2cc(N3CCNCC3)c(F)cc2c1=O`, the Potency entry is “inactive”.
As for `CCCCC(CC)COC(=O)CC(C(=O)OCC(CC)CCCC)S(=O)(=O)O` (stereo unspecified), the entry is “inactive”.
`NC(N)=Nc1nc(CSCC/C(N)=N/S(N)(=O)=O)cs1`: the Potency result is “inactive”.
As for `O=C(Oc1ccccc1)c1ccccc1O`, the entry is “inactive”; as for `CCN1CCCC1CNC(=O)c1cc(S(=O)(=O)CC)c(N)cc1OC` (stereo unspecified), “inactive”.
As for `OCC(CO)N[C@H]1C[C@](O)(CO)[C@@H](O)[C@H](O)[C@H]1O`, the Potency result was “inactive”.
Take `O=C(O)c1cccc(C(=O)O)c1`: the Potency result was “inactive”.
As for `CC(=O)N[C@@H](CS)C(=O)O`, the entry is “inactive”; as for `CC1COC(=O)O1` (stereo unspecified), “inactive”; as for `NC(N)=NC(=O)Cc1c(Cl)cccc1Cl`, “inactive”.
For `CCCC(=O)c1ccccc1`, the Potency entry is “inactive”.
Consider `C=C(C)C1CC=C(C)C(OC(C)=O)C1` (stereo unspecified), for which the Potency result is “inactive”.
For `CC(C)(C)NCC(O)COc1ccccc1OCC1CCCO1` (stereo unspecified) the value was “inactive”.
As for `COC(=O)[C@H]1[C@H]2C[C@@H]3c4[nH]c5cc(OC)ccc5c4CCN3C[C@H]2C[C@@H](OC(=O)c2cc(OC)c(OC)c(OC)c2)[C@@H]1OC`, the entry is “inactive”.
For `c1ccc2n[nH]nc2c1`, the Potency entry was “inactive”.
For `CC(=O)OCCOCCOCCOC(C)=O` the value was “inactive”; for `COC(=O)/C=C/c1ccccc1`, “inactive”.
Take `Cc1scc2c1N(C(=O)CN1CCN(C)CC1)c1ccccc1NC2=O`: the Potency entry is “inactive”.
As for `Oc1c(Cl)cc(Cl)c(Cl)c1Cc1c(O)c(Cl)cc(Cl)c1Cl`, the entry is “inactive”.
As for `Nc1nc2ccccc2[nH]1`, the entry is “inactive”; as for `NCCCCCC(=O)O`, “inactive”.
As for `CCC(C)(C)C(=O)O[C@H]1C[C@@H](C)C=C2C=C[C@H](C)[C@H](CC[C@@H]3C[C@@H](O)CC(=O)O3)[C@H]21`, the entry is “inactive”.
As for `O=C(O)CCc1ccccc1`, the Potency entry was “inactive”.
As for `OCCN1CCNCC1`, the Potency result is “inactive”.
As for `[Cl][In]([Cl])[Cl]`, the entry is “inactive”; as for `CC(C)CCOC(=O)c1ccc(N(C)C)cc1`, “inactive”; as for `CCOC(=O)C(C)C(C)=O` (stereo unspecified), “inactive”.
As to `CCC[C@H](N[C@@H](C)C(=O)N1[C@H](C(=O)O)C[C@@H]2CCCC[C@@H]21)C(=O)OCC`, the Potency entry was “inactive”.
As for `CC(COc1ccccc1)N(CCCl)Cc1ccccc1` (stereo unspecified), the figure is 113 µM (active); as for `O=C1CC2(CCCC2)CC(=O)N1CCCCN1CCN(c2ncccn2)CC1`, “inactive”.
As for `O=c1n(CC2CO2)c(=O)n(CC2CO2)c(=O)n1CC1CO1` (stereo unspecified), the Potency is 112 µM (active).
